# Screens deposited in PubChem BioAssay by several laboratories.
# Wnt act: Wnt/beta-catenin pathway activators, primary screen, cell-based, plate reader, single point. Wnt/beta-catenin reporter cell assay, activator. activation, % at 9.35 µM. hit rate 1.2% among 300,000. AID 743398, 2014; in the data active = activation above about 30%, passing the limit was not always enough; inconclusive = no clear call, values can overlap the other calls;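 also: 0% = neutral control wells and 100% = positive control wells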
# MITF TRPM1 HTS: activators of MITF-driven TRPM1 promoter reporter, primary screen, cell-based, SK-MEL-5, luciferase, single point; SK-MEL-5 TRPM1-promoter luciferase, 24 h; % of positive control, neutral wells = 0; activation, % at 12.5 µM; hit rate 0.75% among 300,000;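 active = mean activation of at least 80% with every replicate also reaching 80%; inconclusive = mean reaches 80% but some replicate falls short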;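 also: 0% = neutral control wells and 100% = parthenolide positive control wells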
# GAA850 FXN act: FXN promoter activators, primary screen, cell-based, luciferase luminescence, HEK293 lucGAA850; HEK293 lucGAA850 FXN promoter luciferase reporter, 24 h; percent of 10 µM SAHA response; hit rate 0.56% among 360,000; activation, % at 6 µM;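 active = activation above the average of all compounds screened plus 3 SD, cutoff fixed separately per campaign, cut at about 7.5% in these data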;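 also: 0% = DMSO wells and 100% = 10 µM SAHA wells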
# esBAF inh: Bmi1 luciferase reporter increase in mESCs, primary screen, esBAF inhibitor project, mouse ES cells, Bmi1 luciferase knock-in, single point | hit rate 2% among 350,000 | 24 h; 100% = twice the neutral-well signal | AID 602393, 2012 | reporter increase, % at 12.5 µM; in the data active = activation above about 40%; inconclusive = no clear call, values can overlap the other calls;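 also: 0% = median of the plate's neutral control wells and 100% = double that signal; a rise in the Bmi1 reporter signal indicates esBAF inhibition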
# Starred values were filed as active, the others as inactive; ? = inconclusive; nt = no result given. The list is not random: actives were taken first. Their share in the collection is about 2.8%.
SMILES,Wnt act,MITF TRPM1 HTS,GAA850 FXN act,esBAF inh
CCCC(=O)Nc1sc2c(c1C#N)CCCCC2,1.9,51.3,0.8,85.1*
N/C(=N\OC(=O)/C=C/c1ccccc1)c1ccccn1,27.6,48.7,3.8,-58.7
CCOCC(=O)Nc1nc2ccc(OCC)cc2s1,45.7*,33.4,3.0,7.3
O=C(CCCOc1ccc(Cl)cc1)N1CCOCC1,10.4,nt,-0.1,29.4
COC(=O)c1sccc1NC(=O)Nc1cccc(C)c1,12.0,18.9,3.1,94.8*
CCc1cc2c(N=Nc3c(O)[nH]c4ccccc34)ncnc2s1,nt,-13.3,2.3,nt
Nc1c(C(=O)c2ccccc2)sc2nsc(SCCN3CCOCC3)c12,40.1*,nt,-0.7,nt
O=C(C[C@H]1CC[C@H](NC(=O)Cc2cccnc2)[C@H](CO)O1)NCc1ccc2c(c1)OCO2,nt,nt,nt,-4.7
COC(=O)c1sc(NC(=O)Cc2cccs2)nc1C,nt,37.9,0.4,41.7*
CC(C)NC(=O)N(C)C[C@@H]1Oc2ccc(NS(=O)(=O)c3cn(C)cn3)cc2C(=O)N([C@H](C)CO)C[C@@H]1C,nt,nt,nt,-8.7
Brc1ccc(COc2ncnc3ccccc23)cc1,-0.6,-4.0,1.1,nt
C[C@@H]1CN([C@@H](C)CO)C(=O)Cc2cc(NC(=O)CCN3CCOCC3)ccc2O[C@H]1CN(C)Cc1ccccc1,nt,nt,nt,-3.0
O=C(Nc1cccnc1)c1ccc(Br)s1,nt,5.3,0.7,32.3
CC(=O)c1cccc(OCC(=O)Nc2cc(Cl)ccc2-n2cncn2)c1,-0.4,84.1*,6.8,nt
CN1C(=O)c2cc(NC(=O)c3cccs3)ccc2OC[C@H]2O[C@@H](CC(=O)O)CC[C@@H]21,nt,nt,nt,0.0
CCCCCCCSc1nnc(-c2ccccc2N)c(=O)[nH]1,-1.3,7.5,-0.6,-5.0
COc1cccc(NC(=O)c2ccccc2)c1,26.1,104.5*,4.7,35.3
COc1ccccc1N1CCN(/N=C/c2cccc(OC)c2O)CC1,43.9*,75.0,2.3,nt
CO[C@@H]1CN(C)C(=O)c2ccc(NC(=O)Cc3ccccc3)cc2OC[C@H](C)N(CC2CC2)C[C@@H]1C,nt,nt,nt,3.3
C[C@@H]1CN([C@@H](C)CO)C(=O)c2cc(N(C)C)ccc2O[C@@H](C)CCCCO[C@H]1CN(C)Cc1ccccc1,nt,nt,nt,-6.2
O=C(Nc1ccc(F)cc1)c1ccccc1,-5.7,104.1*,2.1,80.8*
Cc1cc(C(=O)COC(=O)c2ccc(O)cc2)c(C)n1CC(F)(F)F,51.0*,nt,3.8,94.9*
c1ccc(-c2noc(-c3cccc4ccccc34)n2)nc1,nt,-6.3,1.2,-47.3
COc1ccccc1NC(=O)C(=O)N/N=C/c1cccs1,15.0,48.2,6.6,75.7*
C[C@H](CO)N1C[C@H](C)[C@H](CN(C)Cc2ccncc2)Oc2ccc(NS(=O)(=O)c3cn(C)cn3)cc2CC1=O,nt,nt,nt,-0.7
SMILES,Wnt act,MITF TRPM1 HTS,GAA850 FXN act,esBAF inh
COc1ccc(C(=O)NCCn2ccc3ccccc32)c(OC)c1,13.7,50.9,2.8,54.7*
c1ccc(-c2nc(-c3cccnc3)cs2)cc1,11.4,35.4,1.9,52.5*
CC(=O)Nc1c(O)nc(SCC(=O)Nc2ccc(C(C)=O)cc2)[nH]c1=O,1.5,76.9,4.9,75.5*
N#C/C(=C\c1ccccn1)c1ccccn1,17.0,-3.9,3.6,18.3
Cc1ccc(-c2ccc3c(c2)O[C@H](CN(C)C)[C@H](C)CN([C@H](C)CO)S3(=O)=O)cc1,nt,nt,nt,-2.7
N=C1C(c2nc3ccccc3s2)=C(O)CN1Cc1ccccc1,nt,29.8,-3.3,48.2*
CN1CCN(C(=O)C[C@@H]2CC[C@@H]3[C@H](COC[C@H](O)CN3C(=O)c3ccc(F)cc3)O2)CC1,nt,nt,nt,0.0
COC(=O)c1cccc(C(=O)Nc2cnc3ccccc3c2)n1,nt,18.3,-0.7,59.4*
N#C/C(=C\c1ccc(N2CCOCC2)o1)C(=O)NCCc1ccccc1,-2.1,15.0,1.7,8.1
CCC(C)NC(=O)c1cc(-c2ccc3c(c2)OCO3)on1 (centres undefined),40.5*,88.1*,4.5,3.2
N/C(=N\OC(=O)c1cccc(Br)c1)c1ccc(Br)cc1,nt,3.0,-0.2,4.7
COc1cccc2nc3cc(C)c(C)cc3nc12,33.9*,0.2,7.0,-8.4
CCOc1ccc2nc(N3CCC(C(=O)N4CCN(C5CCCCC5)CC4)CC3)sc2c1,-4.1,-2.2,2.0,64.7*
CCN(CC)c1ccc(C(=O)Nc2ccccc2)cc1[N+](=O)[O-],13.0,87.1*,2.0,nt
O=C(NNc1nc2c(F)cccc2s1)C1=COCCO1,0.2,-7.2,0.2,-1.0
CCCC(=O)Nc1ccc2c(c1)OC[C@H](C)N(Cc1ccccn1)C[C@@H](C)[C@H](OC)CN(C)C2=O,nt,nt,nt,-0.4
Cc1ccc(S(=O)(=O)N[C@@H]2CC[C@H](CCNC(=O)c3ccccc3F)O[C@@H]2CO)cc1,nt,nt,nt,6.1
CC(=NNc1ccc([N+](=O)[O-])cn1)c1ccccc1,6.4,92.1*,2.1,88.5*
COc1ccc(NC(=S)Nc2ncccc2C)c(OC)c1,14.1,68.2,4.5,47.7*
CSc1ccccc1OCc1cc(C(=O)NCc2ccc(C)s2)no1,0.0,36.2,-0.1,-5.4
CCc1nnc(NC(=O)CSc2ccc(-c3nc4ccccc4[nH]3)cn2)s1,nt,87.1*,5.7,?
C/C(=N\Nc1ccc([N+](=O)[O-])cc1)c1cccc(N)c1,26.0,107.6*,7.4,84.9*
Clc1cccc(-c2cc3nc4c(c(N5CCN(c6cnccn6)CC5)n3n2)CCCC4)c1,3.4,46.8,-0.7,46.7*
COC(=O)c1sc(NC(=O)c2ccco2)nc1C,nt,23.9,0.9,32.9
O=C(C[C@H]1C=C[C@H](NS(=O)(=O)c2cccc(F)c2)[C@H](CO)O1)NCc1ccc2c(c1)OCO2,nt,nt,nt,0.4
SMILES,Wnt act,MITF TRPM1 HTS,GAA850 FXN act,esBAF inh
COc1cccc(C(=O)NCC2CCCN2S(=O)(=O)c2ccccc2)c1 (centres undefined),-0.7,2.6,-1.2,-3.3
Cc1nc(-c2ccccc2Cl)sc1C(=O)/C=C/N(C)C,7.4,57.2,5.7,59.0*
CN(C)c1ccc(/C=N/N2CCN(c3ccccn3)CC2)cc1,43.3*,nt,3.9,nt
CCO/C(C)=N/Oc1cnc2ccccc2c1,4.2,nt,nt,65.8*
C[C@@H]1CCCCO[C@@H](CN(C)C(=O)c2ccncc2)[C@@H](C)CN([C@H](C)CO)C(=O)c2cc(NC(=O)NC3CCCCC3)ccc2O1,nt,nt,nt,-5.2
CCOC(=O)C1(Cc2cccc(OC)c2)CCCN(C(=O)CCN2CCCO2)C1 (centres undefined),21.6,75.7,6.4,68.3*
O=C(Nc1ccccc1)c1ccc(CSc2ncccn2)cc1,nt,40.8,4.2,2.9
